The values that follow come from PubChem BioAssay AID1347417 (National Center for Advancing Translational Sciences (NCATS), 2020).

Screen size: about 120,000 compounds; about 5,300 (4.4%) were called active. About 22% were inconclusive and are not listed. The entries come from a sample that favours actives as a whole. A call without a number means that no potency is given here. Unmarked numbers belong to inactive results. Calls follow the shape of the dose curve; as a rule, active = well fitted inhibition curve with a large enough effect; inconclusive = small, poorly fitted or top-dose-only effect; inactive = no such curve, though single readings can be large or run the other way.
Potency is read from the fitted curve at half-maximal effect.

The nature of the assay: qHTS Primary assay for Inhibitors of Plasmodium falciparum Dd2 growth in vitro. Also: nearly all actives have a fitted effect of over 65% in size. The conditions noted are these: P. falciparum Dd2 growth, SYBR Green, 72 h; series mostly up to 28.9 µM. The text has this:
Malaria, a parasitic disease spread to humans through the bite of a Plasmodium infected Anopheles mosquito, continues to be a global health burden affecting millions of people, with an estimated 228 million cases and 405,000 deaths in 2018. Concerns about safety and limitations of current antimalarial treatments strongly emphasize the need to develop new therapeutic options. The scarce number of chemotypes and validated drug targets with efficacy against the liver stage, have hindered development of new antimalarials. To address this, a chemoprophylactic drug discovery effort was conducted through a combined phenotypic high-throughput asexual blood stage and liver stage screen, providing a robust foundation to identify liver-stage active lead chemotypes. Compounds were initially screened against Plasmodium falciparum Dd2 strain parasites using a in vitro SYBRGreen-1 based 72 hr proliferation assay to identify novel chemotypes to advance to liver stage assays. NIH/NCATS Early Translation Branch Assay Submitter (PI): Anton Simeonov Ph.D.
Malaria-vivax Assay Protocol: PROTOCOL TABLE (as described by Inglese et al., 2007) SEQUENCE No. (e.g., 1, 2, 3, etc.); […] (e.g., Cells, Incubation, Reagent, etc.); VALUE; DESCRIPTION SEQUENCE, Parameter, Description 1; Reagent; 3 uL complete malaria growth medium, 1536 TC treated Black clear bottom plate 2; Controls; 23 nL positive control artesunate (300 nM final) to column 1; Neutral control DMSO to columns 2-4 3; Compound; 23 nL of compounds in dose response concentration (29 uM to 0.5 nM final) 4; Reagent; 5 uL malaria infected red blood cells (2.5% hematocrit final, 0.3% parasitemia 5; Time; 72 hours at 37C (5% O2, 5% CO2, 90% N2; 95% Rh) 6; Reagent; 2 uL lysis buffer/SYBRGreen-1, 25 sec shake immediately following dispense 7; Time; ~16 hours at 37C (5% O2, 5% CO2, 90% N2; 95% Rh) 8; Detector; EnVision (PerkinElmer) bottom read at 485/14nm excitation and 535/25 nm emission NOTES (numbers refer to sequence above): 1; Complete Malaria Growth Media: 1X RPMI-1640 w/L-glutamine, 5.5g/L Albumax II, 367 uM Hypoxanthine, 25 mM HEPES, 0.25% Sodium Bicarbonate, 35 uM Gentamicin sulfate 2; Controls were added using the Kalypsis Pintool (Wako USA) equipped with 1536 pinhead 3; Compounds were added in a 7-point, titration with a high final concentration of 29 uM by Pintool from seven inter-plate titrations of library plates and two DMSO control plates at the beginning and end (see Yasgar et al., 2008). 4; Red blood cells infected with Plasmodium falciparum Dd2 parasites were used. 6; Lysis buffer: 20 mM Tris-HCl, 10 mM EDTA, 0.16% Saponin, 1.6% Triton-X, 10X SYBR Green. REFERENCE: Inglese J, Shamu CE, Guy RK. 2007. Reporting data from high-throughput screening of small-molecule libraries. Nat Chem Biol. doi:10.1038/nchembio0807-438 Yasgar A, Shinn P, Jadhav A, Auld D, Michael S, Zheng W, Austin CP, Inglese J, Simeonov A. 2008. Compound Management for Quantitative High-Throughput Screening. J Lab Autom 13:79-89. doi:10.1016/j.jala.2007.12.004
On the technique in general: qHTS replaces the single test concentration by a dilution series.
On to `CN(CCc1cn[nH]c1)c1ccc(-c2nc(-c3ccccc3F)no2)cn1`, for which the Potency entry was “inactive”. With `Cc1cc(C)n(CC(=O)N2CC[C@@H]3CN(S(C)(=O)=O)[C@@H]3C2)n1`, the Potency result was “inactive”. In the case of `Oc1ccccc1CN1C[C@H](O)C[C@H]1c1nc(Cc2ccc(F)cc2Cl)no1`, the Potency entry is “inactive”. The same measure, in the same setting: under `CCCNC(=O)C(NC(=O)c1ccc(OC)cc1)C1CCN(C(=O)c2ccc3c(c2)OCO3)CC1` (stereo unspecified) stands “inactive”; under `O=C(c1ccccc1-n1cccn1)N1CCc2c(nc[nH]c2=O)C1`, “inactive”; under `CC(C)(Oc1nn(CCOc2ccccc2)c2ccccc12)C(=O)NCCCn1ccnc1`, “inactive”.

For the compound `CCOC(=O)C1CCN(C(=O)C2(c3ccc(NS(C)(=O)=O)cc3)CCCCC2)CC1`, the Potency result is “inactive”.

As for `COCCNC(=O)c1ccc(OC2CCN(C/C=C/c3ccco3)CC2)c(Cl)c1`, the Potency result was “inactive”. For `CSc1ccc(C2c3c(oc4ccccc4c3=O)C(=O)N2CCCN2CCOCC2)cc1` (stereo unspecified), the Potency entry was “inactive”. With `Cc1ccc2oc3c(c(=O)c2c1)C(c1ccc([N+](=O)[O-])cc1)N(CCCN1CCOCC1)C3=O` (stereo unspecified), the Potency is 10 µM (active). Turning to `COc1ccc(C2c3c(oc4ccccc4c3=O)C(=O)N2Cc2ccc3c(c2)OCO3)cc1` (stereo unspecified), the Potency entry is “inactive”. Still for that read-out and setting: the result for `Cc1cccc(C(=O)NCCC2CCN(C(=O)Nc3ccc(F)cc3F)CC2)c1` reads “inactive”; that for `COc1cccc(NC(=O)c2cnc3n[nH]c(-c4ccc(OC)cc4C)c3n2)c1`, “inactive”. As to `COc1ccccc1N1CCN(CCCNC(=O)c2cnn(-c3ccccc3Cl)c2C2CCN(C(=O)OC(C)(C)C)CC2)CC1`, the Potency was 1.41 µM (active). For the compound `Cc1oc2ncnc(N3CCCCC3)c2c1C(=O)N1CCN(c2cccc(Cl)c2)CC1`, the Potency entry was “inactive”. For `Cc1c(Cl)cccc1NC(=O)C1CCCN(C(=O)c2cnn(-c3ccccc3)c2-n2cccc2)C1` (stereo unspecified), the Potency entry is “inactive”.

Take `COc1ccccc1CN1CCC(CNC(=O)c2cnn(-c3cccc(Cl)c3)c2C2CCN(C(=O)OC(C)(C)C)CC2)CC1`: the Potency is 1.41 µM (active). Regarding `CC(C)(C)OC(=O)N1CCC(c2c(C(=O)N3CCN(c4cccc(Cl)c4)CC3)cnn2-c2cccc(Cl)c2)CC1`, the Potency is 7.08 µM (active). Regarding `CCn1ncc(N2CCC(NC(=O)c3ccccc3OC)CC2)cc1=O`, the Potency entry was “inactive”. Regarding `COc1ccccc1N1CCN(S(=O)(=O)CCNC(=O)COc2ccc(F)cc2)CC1`, the Potency entry was “inactive”. With `Cc1ccc(C2CCN(C(=O)c3cnn(-c4ccccc4Cl)c3C3CCN(C(=O)OC(C)(C)C)CC3)C2)cc1` (stereo unspecified), the Potency was 3.98 µM (active). For the compound `COc1ccccc1C(=O)N1CCC(c2n[nH]c(=O)n2-c2ccc(C)cc2)CC1`, the Potency result is “inactive”. As for `Cc1cccc(-n2ncc(C(=O)N3CCc4ccccc4C3)c2C2CCN(C(=O)OC(C)(C)C)CC2)c1`, the Potency entry was “inactive”. In the case of `O=C(NCC1CC1)c1nc2c(o1)CCN(Cc1cccc(F)c1F)CC2`, the Potency result was “inactive”. With `Cc1cccc(-n2ncc(C(=O)N3CCC(C)CC3)c2C2CCN(C(=O)OC(C)(C)C)CC2)c1`, the Potency result is “inactive”. On to `Cc1noc2c(N3CC[S+](=O)([O-])CC3)cc(-c3ccc(Cl)cc3)nc12`, for which the Potency result was “inactive”. Regarding `O=C(NC1CCCC1)N1CCC(Oc2ccc(-c3noc(C4CC4)n3)cc2)C1` (stereo unspecified), the activity, negative = inhibition was 5.78% [at 5.79 µM].

As to `CCCC(c1cccs1)n1cc(-c2cncnc2)nn1` (stereo unspecified), the Potency entry is “inactive”. The same measure, in the same setting: the result for `O=c1cc(N2CCOCC2)cnn1Cc1cc(C(F)(F)F)ccc1F` reads “inactive”; that for `O=C(c1ccccn1)N1CCC2(CNS(=O)(=O)c3cnccc3O2)C1` (stereo unspecified), “inactive”. With `Cc1noc(C)c1-c1cc2cc(CNC3CCOCC3)oc2c(NC2CCN(C)CC2)n1`, the Potency entry is “inactive”. Take `Cc1ccc(C2(O)CCN(C(=O)c3ccccc3-c3nn[nH]n3)CC2)nc1`: the Potency result was “inactive”. For `Cc1ccc(NC(=O)Nc2ccc(C)n(CC(=O)NCCN3CCCC3)c2=O)cc1`, the Potency result was “inactive”. In the case of `COCC(=O)NC1CCC12CCN(S(=O)(=O)c1c(C)noc1C)CC2` (stereo unspecified), the Potency result was “inactive”.

With `COc1ccc(OC)c(CNC(=O)C2(c3ccc(NC(C)=O)cc3)CCCCC2)c1`, the Potency entry is “inactive”. On the same count and under the same terms, under `COCC1CN(C(C)=O)CC12CCN(Cc1ccccc1OC)CC2` (stereo unspecified) stands “inactive”.

Take `Cc1cccc(C)c1-n1ncc(C(=O)NCCCN2CCCCC2)c1C1CCN(C(=O)OC(C)(C)C)CC1`: the Potency was 8.91 µM (active). As for `COc1ccccc1CN1CC[C@H](CNC(C)=O)[C@H](N(C)C)C1`, the Potency entry was “inactive”. Turning to `CC(C)(C)OC(=O)N1CCC(c2c(C(=O)NCCc3ccsc3)cnn2-c2ccc(F)cc2F)CC1`, the Potency is 8.91 µM (active).

With `Cc1ccccc1CCNC(=O)C1CCN(c2nc3ccccc3nc2C(F)(F)F)CC1`, the Potency entry was “inactive”. Regarding `Cc1ccc2c(c1)N(CC(=O)NCCCN1CCCCC1)C(=O)c1cccnc1O2`, the Potency result is “inactive”. With `COc1ccccc1CN1CCC(CNC(=O)c2cnn(-c3ccccc3Cl)c2C2CCN(C(=O)OC(C)(C)C)CC2)CC1`, the Potency was 2.51 µM (active). On to `Cc1ccc(CN2CCC(CNC(=O)c3cnn(-c4ccccc4Cl)c3C3CCN(C(=O)OC(C)(C)C)CC3)CC2)cc1`, for which the Potency is 2.82 µM (active). Take `COc1cc(NC(=O)NCC2CCN(Cc3ccc(C)cc3)CC2)cc(OC)c1OC`: the Potency result was “inactive”. On the same count and under the same terms, under `O=C(NCCC1CCN(C(=O)Nc2cc(F)ccc2F)CC1)c1cc(F)ccc1F` stands “inactive”. With `O=C(NCCC1CCN(C(=O)Nc2ccc(F)cc2F)CC1)c1cccs1`, the Potency result was “inactive”. `CCCn1c2ccccc2c2cnn(CC(=O)NCC3CCN(Cc4ccc(C)cc4)CC3)c(=O)c21`: the Potency entry is “inactive”. On the same count and under the same terms, under `O=C(c1n[nH]c(=O)c2ccccc12)N1CC2CC(C1)[C@H]1CCCC(=O)N1C2` (stereo partly specified) stands “inactive”; under `Cc1ccc(N2Cc3c(NCCCOC(C)C)ncnc3N(C)CC2=O)cc1`, “inactive”. `Cc1cc(=O)[nH]c(NCCNC(=O)c2cc(-c3cccn3C)n[nH]2)n1`: the Potency entry was “inactive”. As for `Cc1cccc(CC(=O)N2C[C@@H](COc3ccccc3)[C@H](C(N)=O)C2)c1`, the Potency result is “inactive”.

In the case of `Cc1nc(C(=O)N2CC[C@H](NC(=O)c3snnc3C)C[C@H]2C(=O)N[C@H](CC(C)C)C(N)=O)cs1`, the Potency entry was “inactive”. Take `Cc1ccc(NC(=O)N2CC3CC(C2)[C@H]2CCCC(=O)N2C3)cc1F` (stereo partly specified): the Potency entry was “inactive”. Same read-out and setting: under `O=C(N[C@@H]1C[C@H](Cn2cc(CN3CCS(=O)(=O)CC3)nn2)[C@@H](O)[C@H]1O)c1cnccn1` stands “inactive”; under `CCC1(N2CCN(C(=O)c3ccc(C(F)(F)F)s3)CC2)CCN(C(=O)NC)C1` (stereo unspecified), “inactive”.

Consider `N#Cc1ccccc1NC(=O)c1cc2n(n1)CC(c1ccc(Br)cc1)OC2` (stereo unspecified), for which the Potency entry is “inactive”.
